Source: PubChem
C8 TRAIL sens – caspase-8 TRAIL sensitization; inhibition (viability loss, TRAIL sensitization), % at 10 µM; hit rate 1% among 360,000; NB7+C8 cells + TRAIL, ATPlite viability luminescence;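 active = compounds causing at least 50% loss of cell viability in the single-dose screen, relative to plate controls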
SENP6 inh – inhibitors of human SENP6 protease; inhibition, % at 10 µM; hit rate 1.8% among 330,000; Recombinant SENP6 catalytic domain, aminoluciferin luminescence;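 active = inhibition above about 50% at the single tested dose, limit read from the data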;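 also: plate controls were DMSO wells with enzyme for no effect and DMSO wells lacking enzyme for full effect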
SENP8 block-1 – blocks the human protease SENP8 | Q96LD8 | purified SENP8, Z-RLRGG-aminoluciferin cleavage, luminescence | inhibition, % at 10 µM | hit rate 1.2% among 330,000; in the data active = inhibition above about 50%
Target sequence (Q96LD8 whole entry, looked up): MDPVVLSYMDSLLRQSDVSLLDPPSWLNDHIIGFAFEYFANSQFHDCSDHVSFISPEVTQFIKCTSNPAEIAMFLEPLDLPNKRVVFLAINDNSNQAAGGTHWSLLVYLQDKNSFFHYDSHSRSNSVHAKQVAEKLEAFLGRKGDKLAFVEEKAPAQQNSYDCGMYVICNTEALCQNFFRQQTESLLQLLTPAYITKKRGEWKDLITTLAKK
SENP7 block – SENP7 protease inhibition | Q9BQF6 | recombinant SENP7, Z-RLRGG-aminoluciferin luminescence, 40 min | inhibition, % at 5 µM | hit rate 1.5% among 330,000 | AID 434973;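 active = inhibition above about 50% at the single test dose, limit read from the data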;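 also: plate controls were DMSO with enzyme for no effect and no enzyme buffer wells for full effect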
SENP8 block-2 – SENP8 (human) protease inhibition. AID 602440. recombinant SENP8, Nedd8 substrate fluorescence. inhibition, % at 20 µM. Q96LD8. hit rate 0.64% among 360,000; in the data active = inhibition mostly above about 40%, no sharp cut-off; inactive = mostly below about 27%
PPC-1+TRAIL kill – kills PPC-1 cancer cells in the presence of TRAIL | PPC-1 cells + TRAIL, ATPLite viability luminescence | cell killing (% activity), % at 4 µM or 5 µM | hit rate 0.41% among 220,000;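 active = cell killing above 50% in the first pass at 4 µM, then a duplicate retest at 5 µM averaging 50% or more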;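 also: plate controls were cells with TRAIL plus DMSO for no effect and medium-only wells lacking cells for full effect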
SENP8 conf – confirmation of human SENP8 protease inhibitors. shares compounds with SENP7 block. Recombinant SENP8, Z-RLRGG-aminoluciferin luminescence, 60 min. inhibition, % at 12.5 µM. hit rate 40% among 6,200. AID 488912;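 active = mean inhibition across replicates above about 50%, limit read from the data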
SENP6 confirm – confirmation of human SENP6 protease inhibitors; recombinant SENP6, Z-RLRGG-aminoluciferin luminescence; AID 488915; shares compounds with SENP7 block; inhibition, % at 12.5 µM; hit rate 58% among 6,200
SENP7 conf – human SENP7 inhibition, confirmed; shares compounds with SENP7 block; recombinant SENP7, Z-RLRGG-aminoluciferin luminescence, 40 min; inhibition, % at 12.5 µM; hit rate 69% among 6,200; AID 488917
Casp3 select – inhibits human caspase-3 in SENP selectivity test. shares compounds with SENP7 block. purified caspase-3, Z-DEVD-aminoluciferin luminescence, 60 min. inhibition, % at 12.5 µM. hit rate 60% among 6,200;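 active = mean inhibition above about 50%, limit read from the data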;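 also: plate controls were enzyme with DMSO for no effect and wells without caspase-3 for full effect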
Target sequence (P42574 28-227 limits assumed): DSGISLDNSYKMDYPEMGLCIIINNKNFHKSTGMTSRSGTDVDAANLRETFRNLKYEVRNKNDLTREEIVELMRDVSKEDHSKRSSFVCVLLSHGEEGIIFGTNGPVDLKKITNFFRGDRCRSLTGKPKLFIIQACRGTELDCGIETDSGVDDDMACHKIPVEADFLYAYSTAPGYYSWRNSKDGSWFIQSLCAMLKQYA
SENP luc ctr – luminescence interference (SENP counter-screen); shares compounds with SENP7 block; Pre-incubated SENP8/Z-RLRGG-aminoluciferin, luciferase luminescence interference; inhibition, % at 12.5 µM; hit rate 39% among 6,200; AID 488919;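 active = mean inhibition above about 50% when retested at one dose, limit read from the data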;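 also: plate controls were DMSO wells with completed reaction for no effect and substrate without enzyme for full effect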
Numbers without * were called inactive; . = not tested or not shown. Compounds with a hit are over-represented: about 3% of the library has one in this group of screens.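 The calls were made as follows, unless noted: active = mean inhibition above about 50% in the one-dose retest (limit read from the data); inactive = the rest.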

SMILES | C8 TRAIL sens | SENP6 inh | SENP8 block-1 | SENP7 block | SENP8 block-2 | PPC-1+TRAIL kill | SENP8 conf | SENP6 confirm | SENP7 conf | Casp3 select | SENP luc ctr
CSc1ccccc1C(=O)Nc1nc2ccccc2[nH]1 | 13 | -35 | -14 | -17 | 26 | 11 | . | . | . | . | .
Cc1nc(C)c(C(=O)Nc2nc3c(C)cccc3s2)o1 | -2 | 11 | 0 | 1 | -57 | -3 | . | . | . | . | .
CCOc1ccc(N=Cc2c(C)[nH]n(-c3nc4ccccc4[nH]3)c2=O)cc1 | 87* | 94* | 80* | 85* | 16 | 74* | 49 | 35 | 50* | 75* | 69*
Cn1ccc2cc(OCc3ccccc3)ccc21 | 1 | . | . | . | 4 | . | . | . | . | . | .
Cc1cc(C)c(OCC(=O)OCC(=O)NNC(=O)c2ccccc2F)c(C)c1 | 5 | 18 | 0 | -8 | 6 | . | . | . | . | . | .
CC(C)C[C@H]1COc2cccc(N(C)CCO)c2S(=O)(=O)N1 | -12 | . | . | . | 5 | . | . | . | . | . | .
CC(/C=N/Nc1nnc2c(n1)[nH]c1ccccc12)=C\c1ccco1 | 3 | 7 | -3 | 83* | 11 | 12 | 3 | -1 | -3 | -1 | -2
C#CCOCCOCCOCCNc1nc(N2CCN(C(=O)CCCCCCCCCCNC(=O)[C@H](CCCCN)n3cc(C)nn3)CC2)nc(N2CCN(C(=O)CCCCCCCCCCNC(=O)[C@H](CCCN=C(N)N)n3cc(C[C@@H](C)CC)nn3)CC2)n1 | . | -27 | -11 | 6 | . | . | . | . | . | . | .
O=c1c2sc(-c3ccccc3)cc2nc2n1CCCCC2 | 18 | 54* | 37 | 43 | 22 | 8 | 38 | 37 | 74* | 47 | 54*
O=C(CN1CCN(S(=O)(=O)c2ccccc2F)CC1)Nc1ccnn1C1CCCC1 | 13 | -10 | -14 | 2 | 8 | . | . | . | . | . | .
CCCc1nnc(NC(=O)c2nc(S(=O)(=O)Cc3ccc(C)cc3)ncc2Cl)s1 | 25 | 1 | -1 | -4 | 8 | . | . | . | . | . | .
N/C(=N\OC(=O)c1cccc(Br)c1)c1ccccc1 | 89* | 72* | 67* | 86* | 14 | 7 | 67* | 73* | 97* | 82* | 26
CCCCCC(=O)N/N=C/c1ccc([N+](=O)[O-])o1 | 12 | 3 | 4 | 0 | 28 | . | . | . | . | . | .
CCOC(=O)c1ccc(Nc2ncccc2[N+](=O)[O-])cc1 | 8 | 24 | 34 | 83* | 40 | 15 | 32 | 39 | 48 | 57* | 6
O=[N+]([O-])c1ccccc1N/N=C\c1ccccc1Cl | -4 | 91* | 84* | 97* | 36 | 19 | 16 | 17 | 7 | 56* | 3
S=C(Nc1ccc(Cl)cc1)c1nc2ccccc2[nH]1 | 69* | 59* | 41 | 33 | 9 | 26 | 13 | 48 | 92* | 71* | 11
Fc1ccc(-c2noc(-c3ccc4c(c3)CCO4)n2)cc1 | 43 | 79* | 67* | 96* | 5 | 8 | 24 | 53* | 48 | 71* | 36
CC(=O)c1cc2cccc(OC3(C)CCN(Cc4ccc5ccccc5c4)C3)c2o1 (stereo unspecified) | 7 | . | . | . | 0 | . | . | . | . | . | .
O=C(c1cc(-c2ccc(Cl)cc2)on1)N1CCCC1 | 42 | 56* | 33 | 33 | 20 | . | 18 | 13 | 32 | 22 | -2
N#Cc1ccc(CN2CCN(C(=O)CNC(=O)Cc3ccccc3)CC2)cc1 | 20 | -8 | -9 | -13 | -7 | . | . | . | . | . | .
Nc1ncccc1OCc1ccc(Cl)c(Cl)c1 | 3 | 75* | 70* | 81* | 31 | -10 | 79* | 79* | 94* | 75* | 81*
